# Source: PubChem BioAssay (NCI)
# About 83,000 compounds went through this panel and 20% of them were active in at least one assay; those are over-represented in the sample as a whole.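 The test compound was applied at a single concentration to cells in 96-well plates for 48 hours, and percent growth was recorded.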 A number with no mark means an inactive call. Calls of active or inactive are those of the source. The calls were made as follows: active = growth percent below 10; inactive = the rest.
# Test system: HL-60(TB) leukemia
# Test: NCI-60 one-dose screen, 48 h (100 = growth as untreated, 0 = no growth, -100 = all killed)
# Conditions: 10 µM unless noted
row,Compound,growth
1,O=C1NCCc2c1noc2-c1ccccc1,102%
2,CC(C)C(=O)Nc1n[nH]c2cc(-c3cccc(NS(=O)(=O)C4CC4)c3)ccc12,64.3%
3,NC(=O)OCCO,106%
4,O=C1CCCC1[n+]1ccccc1 (centres undefined),88.1%
5,CCOC(=O)C/C(C)=N\O,94.5%
6,Cc1nc2ccccc2n1-c1ncnc2c1CC(C)c1ccccc1N2C (centres undefined),83.8%
7,O=C(N/N=C/c1coc2ccccc2c1=O)c1cc2oc(-c3ccccc3)cc2[nH]1,99%
8,O=C(CBr)OCc1ccc([N+](=O)[O-])o1,118%
9,CC(=O)c1nn(-c2ccc(C)cc2)cc1C(=O)c1cc2c(ccc3ccccc32)oc1=O,104%
10,C=C1CC[C@@H](C(=O)OC)Cc2nc(C)ccc21,100%
11,NS(=O)(=O)c1ccc(Cn2c(SCC(=O)N/N=C/c3ccccc3O)nc3ccccc3c2=O)cc1,40.9%
12,COC(=O)/C(CCC=C(C)C)=C1\[C@@H](OC(C)=O)C[C@@]2(C)[C@H]1C[C@@H](O)[C@H]1[C@@]3(C)CC[C@H](NCc4ccccc4)[C@@H](C)[C@@H]3CC[C@@]12C,43%
13,Cc1ccc(N=NC2C(=O)N(c3ccc(Cl)cc3)N(c3ccc(Cl)cc3)C2=O)cc1,103%
14,CCCCn1c(=O)c(-c2cc(-c3ccc(Cl)cc3)nc(-c3ccc(Cl)cc3)c2)cc2cc(C)ccc21,100%
15,O=C(/C=C/c1cccc([N+](=O)[O-])c1)c1ccc(Nc2nc(N3CCCCC3)nc(N3CCCCC3)n2)cc1,79.4%
16,CCN1CCN(CC(=O)Nc2nc3ccc(NCc4ccc(C)cc4)cc3s2)CC1,32.5%
17,COc1ccc(C(=O)/C=C/Nc2cc(-c3ccccc3)nn2-c2ccccc2)cc1,93.2%

row,Compound,growth
1,C=C1C(=O)O[C@H]2[C@H]1CC/C(CNC(=O)/C=C/c1ccc(Cl)cc1Cl)=C\CC[C@@]1(C)O[C@@H]21,-27.4% (active)
2,Cn1cc(-c2ccc3ncc(-c4ccc(CC(=O)Nc5cc(C(C)(C)C)nn5C)cc4)cc3c2)cn1,-36.7% [30 µM] (active)
3,C#CC(F)(F)[C@]1(O)CC[C@H]2[C@@H]3CCC4=CC(=O)CCC4=C3[C@@H](c3ccc(C4CC4)cc3)C[C@@]21C,-61.1% (active)
4,Cc1ccc(Nc2nc(N)nc(N)c2N=O)cc1Cl,67.9%
5,Cn1cc(-c2nc(-c3c[nH]c4ncccc34)cs2)c2cc(Cl)ccc21,55.8%
6,CC(=O)O[C@H]1CC[C@]2(C)[C@H]3CC=C4[C@@H]5CC(C)(C)CC[C@]5(C(=O)OCC(COC(=O)C(Cl)Cl)(COC(=O)C(Cl)Cl)NC(=O)C(Cl)Cl)CC[C@@]4(C)[C@]3(C)CC[C@H]2C1(C)C,33.1%
7,O=C(CN1C(=O)NC2NC(=O)NC21)N/N=C/c1cccc([N+](=O)[O-])c1 (centres undefined),99.1%
8,CN(C)CCOC(=O)Nc1ccc(Cl)cc1,100%
9,CCCOC(=O)C(O)c1ccccc1 (centres undefined),113%
10,C/C(=C\C(=O)c1ccc(Cl)cc1)c1ccc(Cl)cc1,92.5%
11,C[C@@H]1O[C@@H](O[C@H]2[C@@H](OC(=O)[C@]34CCC(C)(C)C[C@H]3C3=CC[C@@H]5[C@@]6(C)C[C@H](O)[C@H](O[C@@H]7O[C@H](CO)[C@@H](O)[C@H](O)[C@H]7O)[C@@](C)(CO)[C@@H]6CC[C@@]5(C)[C@]3(C)C[C@H]4O)OC[C@@H](O)[C@@H]2O)[C@H](O)[C@H](O[C@@H]2OC[C@@H](O)[C@H](O[C@@H]3OC[C@](O)(CO)[C@H]3O[C@@H]3OC[C@@H](O)[C@H](O)[C@H]3O)[C@H]2O)[C@H]1O[C@@H]1OC[C@](O)(CO)[C@H]1O,21.4%
12,O=C(O)Cc1ccc2c(c1)Cc1cccnc1O2,103%
13,CCN(CC)c1ccc(C2CC(c3cc(OC)c(OC)c(OC)c3)=NN2)cc1 (centres undefined),-35.1% (active)
14,Nc1ccc2c(c1)C(=O)C(=O)c1c-2nc2ccccn12,-47.3% (active)
15,COc1cccc(/C=C2\COc3ccc(-c4ccccc4)cc3C2=O)c1,-47% (active)
16,O=C(O)c1ccc(Cl)cc1Nc1ccc(F)cc1,90.2%
17,COc1cc2c(cc1-c1c(C)noc1C)ncc1nc(C3CCCCC3)n([C@@H](C)COC(F)F)c12,17.4%
